Consider 25 molecules from PubChem BioAssay (Tox21).

Where “and” joins values, the source holds several entries; their conditions need not be identical. Equal values may be shown once. Unmarked numbers belong to inactive results. Records with an inconclusive call do not appear. Calls of active or inactive are those of the source. Calls follow the shape of the dose curve; as a rule, active = well fitted curve in the direction sought with a large enough effect in the repeat runs; inconclusive = weak or mixed curves; inactive = no such curve, though single readings can be large; an effect the other way counts as inactive or inconclusive.

The nature of experiment [1]: Human pregnane X receptor (PXR) small molecule agonists, qHTS cell viability counter screen (AID 1346977). Also: nearly all actives have a fitted effect of over 50% in size. The method in brief:
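In each well, the PXR reporter HepG2 line was checked for viability: CellTiter-Fluor reagent added 23hr post-dosing, fluorescence read after 1hr incubation at 37C.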

A short description of experiment [2]: Caspase-3/7 induction in HepG2 cells by small molecules, qHTS assay (AID 1346978). Also: nearly all actives have a fitted effect of over 15% in size. The method in brief: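 Wild-type HepG2 cells, 2,000/well, settled 5 hr at 37 C and 5% CO2, then compound-treated for 17 hr; caspase-3/7 activity read by luminescent Caspase-Glo 3/7 after 30 min at room temperature.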
For orientation: In qHTS, concentration-response curves come from the screen itself.

The nature of experiment [3]: Caspase-3/7 induction in CHO-K1 cells by small molecules, qHTS cell viability counter screen (AID 1346979). Also: nearly all actives have a fitted effect of over 35% in size. The method in brief: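 Following a 5hr settling period, CHO-K1 cells at 1,500 per well received DMSO-dissolved compounds. Cell viability was quantified 16hr later by CellTiter-Fluor fluorescence, measured after 1hr with reagent at 37C.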
Experiment [4] is described as follows: Caspase-3/7 induction in HepG2 cells by small molecules, qHTS cell viability counter screen (AID 1346981). Also: series mostly up to about 92 µM; nearly all actives have a fitted effect of over 30% in size. The method, boiled down:
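The parent HepG2 line is plated at 2,000 cells per well and rested 5 hr before compound pinning from DMSO stocks. Following a 16-hr treatment at 37 C, a fluorogenic live-cell substrate (CellTiter-Fluor) reports viability after 1 hr.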

Experiment [5] has as its target Nuclear receptor subfamily 1 group I member 2 (Homo sapiens) (UniProt O75469). Put plainly: Human pregnane X receptor (PXR) small molecule agonists, qHTS assay (AID 1346982). Also: nearly all actives have a fitted effect of over 35% in size. Also: potency is read from the fitted curve at half-maximal effect. The method in brief: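 After plating in 5% charcoal-stripped FBS and a 5 hr rest, PXR-Luc HepG2 cells received compounds in DMSO. Following 24 hr at 37 C, ONE-Glo was added and light output read.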

Experiment [6] deals with Nuclear receptor subfamily 1 group I member 2 (Rattus norvegicus) (UniProt Q9R1A7). In words: Rat pregnane X receptor (rPXR) activation by small molecules, qHTS assay (AID 1346983). Also: nearly all actives have a fitted effect of over 20% in size. Also: potency is read from the fitted curve at half-maximal effect. The conditions noted are these: rPXR luciferase reporter cells, One-Glo luminescence, 24 h; max activation: active compounds read high. The method in brief: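 Cell-based rPXR activation assay: rPXR cells, 2,000 per well, rested 5hr at 37 C, then exposed to compounds in DMSO for 24 hr at 37 C. Luciferase activity read by One-Glo luminescence after 30 min at room temperature.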

Experiment [7] addresses Nuclear receptor subfamily 1 group I member 2 (Homo sapiens) (UniProt O75469). Put plainly: CYP3A4 induction through human pregnane X receptor (PXR) by small molecules, qHTS assay (AID 1346984). Also: nearly all actives have a fitted effect of over 40% in size. The method in brief: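 Human PXR activation is tracked via CYP3A4 promoter-luciferase in DPX-2 (HepG2) cells. Compounds treat cells for 24hr at 37C, and luminescence is read after One-Glo.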

For experiment [8] the target is unchanged. Put plainly: Human pregnane X receptor (PXR) activation by small molecules, qHTS assay (AID 1346985). Also: nearly all actives have a fitted effect of over 40% in size. Also: potency is read from the fitted curve at half-maximal effect. The method in brief:
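DPX-2 cells (HepG2 co-transfected with a PXR response element and a CYP3A4-promoter luciferase construct) were seeded at 2,000 per well, rested 5 hr at 37C, then exposed to DMSO-dissolved compounds for 24 hr. Activation was read as luciferase luminescence.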

The target of experiment [9] is Cytochrome P450 2D6 (Homo sapiens) (UniProt P10635). In words: Cytochrome P450 Family 2 Subfamily D Member 6 (CYP2D6) small molecule antagonists: luciferase reporter qHTS assay (AID 1671196). Also: nearly all actives have a fitted effect of over 50% in size. Also: potency is read from the fitted curve at half-maximal effect. As to activity change, negative = inhibition: series mostly up to about 120 µM. The method in brief:
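Quantitative HTS of Tox21 chemicals against CYP2D6 using a luminescent proluciferin substrate. After NADPH addition, 1 h room-temperature reaction; luminescence recorded 20 min post detection reagent.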
Background: A reporter such as luciferase makes a cellular process visible.

The nature of experiment [10]: Caspase-3/7 induction in CHO-K1 cells by small molecules, qHTS assay (AID 1346980). Also: nearly all actives have a fitted effect of over 15% in size. The method, boiled down: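 Wild-type CHO-K1 cells exposed to compounds for 17hr at 37 C, 5% CO2. Caspase-3/7 activity then measured by Caspase-Glo 3/7 luminescence after 30min at room temperature.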
% is scaled to controls: 0 for no effect and ±100 for the full control effect.

Chain of Cytochrome P450 2D6 (Homo sapiens) (P10635 whole entry, looked up): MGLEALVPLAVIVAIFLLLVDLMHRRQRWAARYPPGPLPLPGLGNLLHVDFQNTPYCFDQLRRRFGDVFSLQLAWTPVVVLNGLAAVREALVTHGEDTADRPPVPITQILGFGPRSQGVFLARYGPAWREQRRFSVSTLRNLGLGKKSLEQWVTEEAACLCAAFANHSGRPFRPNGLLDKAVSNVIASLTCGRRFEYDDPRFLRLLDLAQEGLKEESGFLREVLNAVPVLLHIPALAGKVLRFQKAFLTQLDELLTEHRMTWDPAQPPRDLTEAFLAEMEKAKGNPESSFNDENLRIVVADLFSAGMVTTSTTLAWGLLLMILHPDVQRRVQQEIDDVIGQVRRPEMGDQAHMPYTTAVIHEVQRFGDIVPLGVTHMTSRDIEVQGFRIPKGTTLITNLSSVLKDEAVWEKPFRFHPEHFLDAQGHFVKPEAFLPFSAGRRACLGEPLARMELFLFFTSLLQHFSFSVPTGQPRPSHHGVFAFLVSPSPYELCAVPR
Chain of Nuclear receptor subfamily 1 group I member 2 (Homo sapiens) (O75469 whole entry, looked up): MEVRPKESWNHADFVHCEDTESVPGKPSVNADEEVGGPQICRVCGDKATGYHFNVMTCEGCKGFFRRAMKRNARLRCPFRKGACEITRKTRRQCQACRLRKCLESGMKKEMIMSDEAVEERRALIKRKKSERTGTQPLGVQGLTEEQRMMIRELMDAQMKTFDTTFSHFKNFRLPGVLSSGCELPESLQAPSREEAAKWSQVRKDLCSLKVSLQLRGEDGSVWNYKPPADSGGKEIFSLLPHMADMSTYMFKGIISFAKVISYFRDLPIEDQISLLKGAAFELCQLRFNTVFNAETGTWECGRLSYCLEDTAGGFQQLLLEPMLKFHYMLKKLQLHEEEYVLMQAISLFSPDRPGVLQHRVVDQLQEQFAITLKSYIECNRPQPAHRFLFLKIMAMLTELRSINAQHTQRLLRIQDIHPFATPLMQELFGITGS
Chain of Nuclear receptor subfamily 1 group I member 2 (Rattus norvegicus) (Q9R1A7 whole entry, looked up): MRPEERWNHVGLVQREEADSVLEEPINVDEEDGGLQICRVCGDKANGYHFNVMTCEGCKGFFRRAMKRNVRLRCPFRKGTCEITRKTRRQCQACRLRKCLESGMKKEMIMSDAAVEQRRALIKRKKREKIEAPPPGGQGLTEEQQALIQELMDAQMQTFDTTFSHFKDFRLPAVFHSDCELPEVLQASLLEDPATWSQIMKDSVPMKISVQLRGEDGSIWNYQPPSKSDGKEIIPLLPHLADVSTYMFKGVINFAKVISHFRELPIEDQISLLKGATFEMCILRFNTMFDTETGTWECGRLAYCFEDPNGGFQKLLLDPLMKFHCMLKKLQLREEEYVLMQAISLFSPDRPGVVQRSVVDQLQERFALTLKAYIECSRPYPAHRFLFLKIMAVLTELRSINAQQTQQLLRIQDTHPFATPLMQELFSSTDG

For the molecule `CCN(CC)CCNC(=O)COc1ccc(Cl)cc1`, the Potency result in experiment [1], in experiment [2], in [3], in [4], in [5] and in [7] was “inactive” each time. Also, in experiment [8], the Potency entry is “inactive”. Further, the max activation in [6] is -3.06%. The Potency in experiment [9] was 12.3 µM (active).
Regarding `CCCCCCCCCC/C=C/C#N`, the Potency entry in experiment [1], in experiment [2], in experiment [3], in experiment [5] and in experiment [9] was “inactive” throughout. Moreover, in experiment [10], the call was inactive.
Consider `CCOc1ccccc1N`, for which the Potency entry in experiment [1], in [2] and in [3] was “inactive” each time. Further, the result in experiment [10] was inactive. Further, the Potency in experiment [9] is 3.53 µM (active).
Regarding `CC1(C)O[C@@H]2C[C@H]3[C@@H]4CCC5=CC(=O)CC[C@]5(C)[C@@]4(F)[C@@H](O)C[C@]3(C)[C@]2(C(=O)CCl)O1`, the Potency result in experiment [1], in experiment [2] and in experiment [3] was “inactive” throughout. The result in experiment [10] was inactive. Moreover, the Potency in experiment [5] is 9.44 µM (active); in experiment [6] it was 1 µM (active); in experiment [8], 5.01 µM (active).
As to `CN1CCN(N)CC1`, the Potency result in [1], in experiment [2], in [3], in experiment [4], in experiment [5] and in [9] was “inactive” in each case.
For `C[C@@H](N)C(=O)O`, the Potency result in experiment [1], in experiment [2], in [3], in experiment [4], in experiment [5] and in experiment [7] was “inactive” each time. The Potency entry in experiment [8] and in [9] was “inactive” in each case. Further, the max activation in [6] was -2.77%.
For `Cc1nnc(SCC2=C(C(=O)O)N3C(=O)[C@@H](NC(=O)Cn4cnnn4)[C@H]3SC2)s1`, the Potency result in experiment [1], in experiment [2], in experiment [3], in experiment [5], in experiment [7] and in [8] was “inactive” in each case. Moreover, the Potency result in [9] was “inactive”. Also, in experiment [10], the call was inactive. Besides, the max activation in experiment [6] was -4.1%.
For the molecule `CCOc1ccc2nc(N)sc2c1`, the Potency entry in experiment [1], in experiment [2] and in [3] was “inactive” throughout. Moreover, the outcome in experiment [10] was inactive. Also, the Potency was 17.1 µM (active) in experiment [5] and 39.6 µM (active) in experiment [9].
As for `COC(=O)/C=C(/C)N`, the Potency entry in experiment [1], in [2], in [3], in [4], in experiment [5] and in experiment [9] was “inactive” in each case.
`O=C(Cl)c1cccc([N+](=O)[O-])c1`: the Potency result in experiment [1], in experiment [2], in [4], in experiment [5] and in experiment [9] was “inactive” each time. Further, the result in experiment [10] was inactive.
In the case of `C[C@]12CCC(=O)C=C1CC[C@@H]1[C@@H]2CC[C@@]2(C)[C@H]1CC[C@]2(O)C(=O)CO`, the Potency entry in experiment [1], in experiment [2], in experiment [3], in experiment [7] and in experiment [8] was “inactive” throughout. For the same molecule, in experiment [6], the max activation was 14.2%.
As to `COC(=O)c1ccc2cc(C(=O)OC)ccc2c1`, the activity change, negative = cytotoxicity in experiment [1] is 6.1% [at 19 µM]; in experiment [3], 6.59% [at 19 µM]; in [4], -0.603% [at 19 µM]. In [2], the caspase activation is -5.84% [at 19 µM]. In addition, the activation in experiment [5] is 19.9% [at 19 µM]. The activity change, negative = inhibition in experiment [9] is -8.11% [at 23.6 µM].
On to `CCOc1ccc(NC(N)=O)cc1`, for which the Potency entry in experiment [1], in experiment [2], in [4], in experiment [5] and in experiment [9] was “inactive” throughout. In addition, the result in experiment [10] was inactive.
`CCCCCCCOC(=O)CCC`: the Potency entry in [1], in experiment [2], in experiment [3], in experiment [4] and in [5] was “inactive” throughout. Also, the Potency in experiment [9] was 20 µM (active).
Regarding `COc1ccc(S(=O)(=O)Nc2nnc(CC(C)C)s2)cc1`, the Potency result in experiment [1], in experiment [2], in experiment [3], in experiment [4], in experiment [7] and in experiment [8] was “inactive” throughout. Further, the Potency entry in experiment [9] was “inactive”. Moreover, the max activation in [6] was -1.31% and -1.74%.
On to `CC(Oc1c(Cl)cccc1Cl)C1=NCCN1` (centres undefined), for which the Potency result in [1], in experiment [2], in experiment [3] and in experiment [4] was “inactive” each time. For the same molecule, the Potency in experiment [9] was 4.9 µM (active).
On to `CC1CN(c2ccccc2)NC1=O` (centres undefined), for which the Potency entry in experiment [1], in [2], in experiment [3] and in [4] was “inactive” throughout. The figures for the Potency in [5] and in experiment [9] were 54.5 µM (active) and 31.7 µM (active), respectively.
On to `O=c1oc2c(O)c(O)cc3c(=O)oc4c(O)c(O)cc1c4c23`, for which the activity change, negative = cytotoxicity in experiment [1] was 4.42% [at 19 µM]; in experiment [4], 1.61% [at 19 µM]. For the same molecule, the caspase activation in [2] was 0.0819% [at 19 µM]. For the same molecule, in experiment [10], the caspase-3/7 activation is 0.998% [at 19 µM]. Also, the activity change, negative = inhibition in experiment [9] is -16.4% [at 23.6 µM].
For `ICCc1ccccc1`, the Potency result in experiment [1], in experiment [2], in experiment [3] and in [4] was “inactive” throughout. The figures for the Potency in experiment [5] and in [9] were 59.9 µM (active) and 6.95 µM (active), respectively.
`CC/C=C\CCOC(=O)CCCCC`: the Potency result in experiment [1], in experiment [2], in experiment [3], in [4] and in experiment [9] was “inactive” in each case.
As for `Cc1ncc(CO)c(CN)c1O`, the Potency entry in experiment [1], in experiment [2], in [4], in experiment [5], in experiment [7] and in experiment [8] was “inactive” in each case. In addition, the Potency entry in experiment [9] was “inactive”. In addition, the result in experiment [10] was inactive. The max activation in experiment [6] was -1.2%.
For `CCN1CC(CCN2CCOCC2)C(c2ccccc2)(c2ccccc2)C1=O` (centres undefined), the Potency result in experiment [1], in [2], in [4], in [5] and in [7] was “inactive” in each case. The call in experiment [10] was inactive. For the same molecule, the max activation in [6] is 9.94%. For the same molecule, in experiment [9], the Potency was 1.23 µM (active).
Consider `O=C(CC(=O)C(F)(F)F)c1ccccc1`, for which the Potency entry in [1], in [2] and in experiment [4] was “inactive” each time. In [10], the molecule was classed as inactive.
On to `CC1=C(CC(=O)O)c2cc(F)ccc2/C1=C\c1ccc(S(C)(=O)=O)cc1`, for which the Potency result in experiment [1], in experiment [2] and in [5] was “inactive” throughout. The call in experiment [10] was inactive.
With `CCCCCCOc1ccc(N)cc1`, the Potency result in [1], in experiment [2] and in [4] was “inactive” throughout. Moreover, the outcome in experiment [10] was inactive. Moreover, the Potency in [5] is 48.6 µM (active); in experiment [9], 35.6 µM (active).
